According to PubChem BioAssay (NCATS):
Records with an inconclusive call do not appear. Where a call stands in place of a potency, no number is given. Activity calls are given as the source filed them. The call rests on the fitted dose curve; in most records, active means well fitted inhibition curve with a large enough effect; inconclusive means small, poorly fitted or top-dose-only effect; inactive means no such curve, though single readings can be large or run the other way.

Each compound was assayed on Zika virus NS2B-NS3 protease (unlinked complex) (assay: Primary screen GU Rhodamine qHTS for Zika virus inhibitors: Unlinked NS2B-NS3 protease assay (AID 1347159; further: nearly all actives have a fitted effect of over 60% in size)). Conditions: Recombinant ZIKV NS2B-NS3 protease, Rhodamine110 substrate fluorescence; series mostly up to 107 µM.
In short: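 Percent inhibition came from the 15-min rise in Rhodamine110 fluorescence (1.5 microM substrate, ~15% conversion), normalized to no-inhibitor and no-enzyme wells and Hill-fitted. Unlinked protease, 25 nM, pH 8.0 Tris buffer; compounds up to 114 microM, 15-min preincubation.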
Potency means the concentration at half of the fitted maximal effect.

Question: `CCNC(=O)CC1N=C(c2ccc(Cl)cc2)c2cc(OC)ccc2-n2c(C)nnc21` (configuration not stated) was tested. Which Potency did it give?
Answer: The Potency was “inactive”.

Question: Which Potency does the source give for `CCc1c(C(=O)C(N)=O)c2c(OCC(=O)O)cccc2n1Cc1ccccc1` here?
Answer: The Potency was “inactive”.

Question: For `CC1(N2CCC(n3c([C@@H]4CCCNC4)nc4ccccc43)CC2)CCCCCCC1`, which Potency is on record?
Answer: The Potency was “inactive”.

Question: `O=C(O)CNC(=O)c1c(O)c2ccccc2n(Cc2ccccc2)c1=O` was tested. Which Potency did it give?
Answer: The Potency was 12.6 µM (active).

Question: How did the Potency turn out when `CCOC(=O)Nc1ccc(NCc2ccc(F)cc2)cc1N` was run?
Answer: The Potency was “inactive”.

Question: `CC(N[C@H]1C[C@H]1c1ccccc1)c1ccc2c(c1)OCCO2` (some centres not stated) was tested. Which Potency did it give?
Answer: Its Potency is “inactive”.

Question: `CC(C)N(CCNC(=O)CN1CCCC1=O)C(C)C` was tested. Which Potency did it give?
Answer: Its Potency is “inactive”.

Question: How did the Potency turn out when `O=C1C=CC[C@@H]2[C@H]3CCCN4CCC[C@@H](CN12)[C@@H]34` was run?
Answer: Its Potency is “inactive”.

Question: For `CCNC(=O)C[C@@H]1N=C(c2ccc(Cl)cc2)c2cc(OC)ccc2-n2c(C)nnc21`, which Potency is on record?
Answer: The Potency was “inactive”.

Question: How did the Potency turn out when `CN1CCN(c2ccc([N+](=O)[O-])c3no[n+]([O-])c23)CC1` was run?
Answer: The Potency was “inactive”.

Question: `CCN(CC)C(=O)c1ccc(C2=CC3(CCNCC3)Oc3cccc(O)c32)cc1` was tested. Which Potency did it give?
Answer: Its Potency is “inactive”.

Question: For `O=C(Oc1ccc([N+](=O)[O-])cc1)N1CCN(Cc2cccc(Oc3ccccc3)c2)CC1`, which Potency is on record?
Answer: Its Potency is “inactive”.

Question: `O=C(N[C@@H](COc1ccc2[nH]c(=O)[nH]c2c1)c1ccccc1)c1cccn(Cc2ccc(F)c(F)c2)c1=O` was tested. Which Potency did it give?
Answer: The Potency was “inactive”.

Question: With `CC(=O)Nc1ccc(OC[C@](C)(O)C(=O)Nc2ccc([N+](=O)[O-])c(C(F)(F)F)c2)cc1` as the compound, how does the Potency read?
Answer: Its Potency is “inactive”.

What follows are compounds tested on Zika virus NS2B-NS3 protease (linked construct) (assay: Primary screen NINDS Rhodamine qHTS for Zika virus inhibitors (AID 1347160; further: nearly all actives have a fitted effect of over 55% in size)). Conditions: purified NS2B-NS3 protease, Rhodamine110 substrate fluorescence; series mostly up to 57.1 µM.
In short: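 Rhodamine110-peptide cleavage (1.5 µM substrate) by 25 nM linked NS2B-NS3 enzyme at pH 8.0 (Tris, Tween 20), after 15 min RT preincubation with compounds; 15-min fluorescence change normalized to controls and Hill-fitted.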

Question: `CCNC(=O)CC1N=C(c2ccc(Cl)cc2)c2cc(OC)ccc2-n2c(C)nnc21` (configuration not stated) was tested. Which Potency did it give?
Answer: The Potency was “inactive”.

Question: `CCc1c(C(=O)C(N)=O)c2c(OCC(=O)O)cccc2n1Cc1ccccc1` was tested. Which Potency did it give?
Answer: Its Potency is “inactive”.

Question: Which Potency does the source give for `CC(C)(C)NC[C@H](O)c1ccc(O)cc1Cl` here?
Answer: The Potency was “inactive”.

Question: `CC1(N2CCC(n3c([C@@H]4CCCNC4)nc4ccccc43)CC2)CCCCCCC1` was tested. Which Potency did it give?
Answer: Its Potency is “inactive”.

Question: How did the Potency turn out when `O=C(O)CNC(=O)c1c(O)c2ccccc2n(Cc2ccccc2)c1=O` was run?
Answer: Its Potency is 11.2 µM (active).

Question: `CCOC(=O)Nc1ccc(NCc2ccc(F)cc2)cc1N` was tested. Which Potency did it give?
Answer: Its Potency is “inactive”.

Question: How did the Potency turn out when `CC(C)N(CCNC(=O)CN1CCCC1=O)C(C)C` was run?
Answer: Its Potency is “inactive”.

Question: With `CN1CCN(c2ccc([N+](=O)[O-])c3no[n+]([O-])c23)CC1` as the compound, how does the Potency read?
Answer: The Potency was “inactive”.

Question: For `CCN(CC)C(=O)c1ccc(C2=CC3(CCNCC3)Oc3cccc(O)c32)cc1`, which Potency is on record?
Answer: The Potency was “inactive”.

Question: For `O=C(Oc1ccc([N+](=O)[O-])cc1)N1CCN(Cc2cccc(Oc3ccccc3)c2)CC1`, which Potency is on record?
Answer: The Potency was “inactive”.

Question: With `O=C(NCC1CCOCC1)c1cnc(Nc2ccc(Cl)cc2Cl)nc1C(F)(F)F` as the compound, how does the Potency read?
Answer: Its Potency is “inactive”.

Question: How did the Potency turn out when `CCN1CCN(C(=O)Cc2ccc(Nc3ncc(F)c(Nc4ccc(C(=O)Nc5ccccc5Cl)cc4)n3)cc2)CC1` was run?
Answer: The Potency was “inactive”.

Question: How did the Potency turn out when `COc1ccc(N(C(=O)Oc2c(C)cccc2C)c2ccnc(Nc3ccc(N4CCN(C)CC4)cc3)n2)c(OC)c1` was run?
Answer: Its Potency is “inactive”.

Question: For `COC1=C[C@@H]2[C@@H]3Cc4ccc(OC)c(O)c4[C@]2(CCN3C)CC1=O`, which Potency is on record?
Answer: The Potency was “inactive”.

Question: How did the Potency turn out when `O=C(N[C@@H](COc1ccc2[nH]c(=O)[nH]c2c1)c1ccccc1)c1cccn(Cc2ccc(F)c(F)c2)c1=O` was run?
Answer: The Potency was “inactive”.

Question: How did the Potency turn out when `O=C(Oc1ccc([N+](=O)[O-])cc1)N1CCC(C(O)(c2ccc3c(c2)OCO3)c2ccc3c(c2)OCO3)CC1` was run?
Answer: The Potency was “inactive”.

Question: With `CC(=O)Nc1ccc(OC[C@](C)(O)C(=O)Nc2ccc([N+](=O)[O-])c(C(F)(F)F)c2)cc1` as the compound, how does the Potency read?
Answer: The Potency was “inactive”.

Question: For `CC(C)[C@]12O[C@H]1[C@@H]1O[C@]13[C@]1(O[C@H]1C[C@H]1C4=C(CC[C@@]13C)C(=O)OC4)[C@@H]2O`, which Potency is on record?
Answer: The Potency was “inactive”.
